We go through 19 compounds from PubChem BioAssay (NCATS).

As a reminder, the AC50 is the concentration giving half of the maximal activity seen.

For test [1] the following is noted: Ebola virus entry assay, green fluorescence channel.
For test [2] the following is noted: Ebola virus entry assay, blue channel fluorescence.
The conditions of test [3]: Ebola virus entry assay, ratio channel.
For test [4] the following is noted: Ebola virus entry assay, reporter ratio channel; Channel type: primary.
The nature of test [5]: qHTS assay for measurement of the activity of small molecule inhibitors on Zika virus induced Caspase-3 activity in human iPSC derived neural progenitor cells (hNPCs) (AID 1224857; active means well fitted inhibition curve with a large enough effect; further: % of control where 0% means no effect; nearly all actives have a fitted effect of over 65% in size). The conditions noted are these: hNPCs ZIKV-induced caspase-3/7, Caspase-Glo luminescence, 6 h; series mostly up to 45.7 µM. Summed up:
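Caspase-3/7 induction by a 6-hour ZIKV infection was quantified with a luminescent Caspase-Glo 3/7 reagent incubated 30 minutes at room temperature. Compounds were preincubated with hNPCs for 1 hour; inhibition was calculated against uninfected and infected control wells.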
(In general: In qHTS, concentration-response curves come from the screen itself.)

The nature of test [6]: qHTS assay for measurement of the activity of small molecule inhibitors on Zika virus induced Caspase-3 activity in human astrocytoma cells (AID 1224859; active means well fitted inhibition curve with a large enough effect;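 further: plate controls were ZIKV-infected untreated cells for no effect and uninfected cells for full effect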). The conditions noted are these: SNB-19 ZIKV-induced caspase-3/7, luminescence, 6 h; series mostly up to 45.7 µM. Summed up: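 In SNB-19 cells plated at 250 cells/well and grown 16-20 h, compounds were applied 1 h before ZIKV (2 FFU/cell). Six hours later caspase-3/7 luminescence was recorded.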

SMILES strings stand for the structures. Values without a mark were called inactive. Inconclusive results are not listed. For some assays here: Results with a measured potency or affinity are listed apart. Active and inactive are the calls of the source. Unless noted, how the calls were made is not given here.
Wherever efficacy is given: 0% is about no effect.

In the case of `O=C(N[C@@H]1N=C(c2ccccc2F)c2cccc3c2N(CC3)C1=O)c1cc2ccccc2[nH]1`, the efficacy in test [1] was -148%. For the same compound, the results for the AC50 in test [2], in test [3] and in test [4] were 25.1 µM (active), 15.8 µM (active) and 15.8 µM (active), respectively. Also, the Potency entry in test [5] is “inactive”. Also, the compound was classed as inactive in test [6].

`c1ccc2nc(N3CCNCC3)ccc2c1`: in test [1], the efficacy is 106%. Further, the results for the half-maximal activity concentration (AC50) in test [2], in test [3] and in test [4] were 39.8 µM (active), 35.5 µM (active) and 35.5 µM (active), respectively. For the same compound, in test [5], the Potency result was “inactive”. Further, in test [6], the outcome was inactive.

For the compound `COc1cc(C[C@@H](C)N)c(OC)cc1Br`, the efficacy in test [1] is 42.4%. Moreover, the AC50 in test [2], in test [3] and in test [4] was 31.6 µM (active) in each case. Besides, the Potency result in test [5] was “inactive”. Also, the compound was called inactive in test [6].

With `C=CCOC(Cn1ccnc1)c1ccc(Cl)cc1Cl` (stereo not given), the efficacy in test [1] is 85%. Moreover, the AC50 in test [2] and in test [4] was 39.8 µM (active) each time. The outcome in test [3] and in test [6] was inactive. In addition, in test [5], the Potency result is “inactive”.

For the compound `C[C@@H]1O[C@@H](O[C@@H]2C=C3CC[C@@H]4[C@H](CC[C@]5(C)[C@@H](c6ccc(=O)oc6)CC[C@]45O)[C@@]3(C)CC2)[C@H](O)[C@H](O)[C@H]1O`, in test [1], the efficacy is 35.7%. Moreover, the AC50 in test [2] is 8.91 µM (active); in test [3], 7.94 µM (active); in test [4], 7.94 µM (active). In test [5], the Potency entry is “inactive”. In test [6], the compound was classed as inactive.

With `COc1ccc2[nH]cc(CCN(C(C)C)C(C)C)c2c1`, the efficacy in test [1] was 45.7%. Moreover, the concentration at half-maximal activity (AC50) in test [2] was 39.8 µM (active); in test [3], 31.6 µM (active); in test [4], 31.6 µM (active). The Potency entry in test [5] was “inactive”. Further, the call in test [6] was inactive.

As for `CC1COC2(c3ccccc3Cl)c3cc(Cl)ccc3NC(=O)CN12` (stereo not given), in test [1], the efficacy was 68%. Moreover, the concentration at half-maximal activity (AC50) in test [2], in test [3] and in test [4] was 28.2 µM (active) in each case. For the same compound, the Potency entry in test [5] was “inactive”. Also, the outcome in test [6] was inactive.

Consider `CCC1(c2cccc(O)c2)CCCCN(C)C1` (stereo not given), for which the efficacy in test [1] was 34.9%. Besides, the concentration at half-maximal activity (AC50) in test [2] is 20 µM (active); in test [4] it was 39.8 µM (active). The result in test [3] and in test [6] was inactive.

Consider `c1ccc2c(c1)Sc1ccccc1N2CC1CN2CCC1CC2` (stereo not given), for which the efficacy in test [1] was -241%. Also, the AC50 is 5.01 µM (active) in test [2], 3.98 µM (active) in test [3] and 3.98 µM (active) in test [4]. For the same compound, in test [5], the Potency entry is “inactive”. Also, the compound was called inactive in test [6].

Turning to `Clc1ccc(CSC(Cn2ccnc2)c2ccc(Cl)cc2Cl)cc1` (stereo not given), the efficacy in test [1] is -183%. The concentration at half-maximal activity (AC50) in test [2] was 5.62 µM (active); in test [3] it was 4.47 µM (active); in test [4], 4.47 µM (active). Moreover, the Potency entry in test [5] was “inactive”. In test [6], the outcome was inactive.

As to `CC(Cc1ccccc1)NCc1ccccc1Cl` (stereo not given), the efficacy in test [1] was -110%. Further, the concentration at half-maximal activity (AC50) in test [2], in test [3] and in test [4] was 14.1 µM (active) in each case. In test [5], the Potency result was “inactive”. Besides, the call in test [6] was inactive.

As for `CN1C2CCC(C)(C)C1CC(OC(=O)C(O)(c1cccs1)c1cccs1)C2` (stereo not given), the efficacy in test [1] is 75.5%. Also, the AC50 is 20 µM (active) in test [2], 15.8 µM (active) in test [3] and 15.8 µM (active) in test [4]. Moreover, in test [5], the Potency entry was “inactive”. Further, in test [6], the outcome was inactive.

In the case of `OC(c1ccccc1)(c1ccccc1)C1CCNCC1`, in test [1], the efficacy is 37.5%. In addition, the AC50 in test [2] is 20 µM (active); in test [3], 15.8 µM (active); in test [4] it was 15.8 µM (active). Moreover, the Potency result in test [5] is “inactive”. The call in test [6] was inactive.

Take `C[C@]12Cc3nonc3C[C@@H]1CC[C@@H]1[C@@H]2CC[C@@]2(C)[C@H]1CC[C@]2(C)O`: the efficacy in test [1] is 48.4%. For the same compound, the AC50 in test [2] was 15.8 µM (active); in test [3] it was 17.8 µM (active); in test [4], 17.8 µM (active). Further, the result in test [6] was inactive.

For `CCN(CC)Cc1nccn1-c1ccc([N+](=O)[O-])cc1C(=O)c1ccccc1Cl`, in test [1], the efficacy is 96.4%. Further, the half-maximal activity concentration (AC50) in test [2] and in test [4] was 39.8 µM (active) each time. The outcome in test [3] and in test [6] was inactive.

On to `CN1CCC(N(Cc2ccccc2)c2ccccc2)CC1`, for which, in test [1], the efficacy was 45.7%. Besides, the figures for the concentration at half-maximal activity (AC50) in test [2], in test [3] and in test [4] were 7.08 µM (active), 4.47 µM (active) and 4.47 µM (active), respectively. Further, in test [6], the outcome was inactive.

Take `CCOC(C(=O)OCCN(C)C)(c1ccccc1)c1ccccc1`: the efficacy in test [1] is 59.7%. Moreover, the concentration at half-maximal activity (AC50) in test [2] is 22.4 µM (active); in test [3], 25.1 µM (active); in test [4], 25.1 µM (active). In addition, the Potency entry in test [5] was “inactive”. For the same compound, in test [6], the compound was classed as inactive.

With `COc1cc(C[C@@H](C)N)c(OC)cc1C`, the efficacy in test [1] was 32.9%. The half-maximal activity concentration (AC50) in test [2] and in test [4] was 35.5 µM (active) throughout. Moreover, the result in test [3] and in test [6] was inactive. Moreover, the Potency result in test [5] is “inactive”.

Take `CC[C@H]1C[C@@H]2C[C@H]3c4[nH]c5ccc(OC)cc5c4CCN(C2)[C@@H]13`: the efficacy in test [1] is 66.1%. The values for the AC50 in test [2], in test [3] and in test [4] were 31.6 µM (active), 39.8 µM (active) and 39.8 µM (active), respectively. In addition, the Potency entry in test [5] was “inactive”. For the same compound, the compound was classed as inactive in test [6].
